Our source for the z-score and composite z-score values is PubChem BioAssay.

Assay [1] in a line: resazurin metabolic signal in HepG2 cells – cell-based, resazurin fluorescence, 24 h, PK04 Diversity Set, profiling panel (AID 1172). Conditions: HepG2 viability, higher = more signal.
Assay [2] in a line: budding yeast growth changes without added modifier – OD600, strain BY4716, 24 h, basal condition, primary screen (AID 1173). Conditions: S. cerevisiae BY4716 growth, OD600, 24 h; higher = more signal, called active from +8 up or from −8 down.
A short description of assay [3]: viability profiling in MM1S myeloma cells – cell-based, resazurin fluorescence, basal, 24 h, PK04 Diversity Set, profiling panel (AID 1174).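 Note: MM1S multiple myeloma cell line.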 Conditions: higher = more signal, called active from +8 up or from −8 down.
The target of assay [4] is Dihydroorotate dehydrogenase (quinone), mitochondrial (Plasmodium falciparum (isolate 3D7)) (UniProt Q08210). The assay is described as follows: inhibition of P. falciparum DHODH – biochemical, C-terminal His tag, absorbance 600 nm, primary screen (AID 1175).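 Note: recombinant parasite enzyme with a five histidine tag at its C terminus.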 The following applies: PfDHODH enzyme, DCIP absorbance 600 nm; higher = more signal, called active from +8 up or from −8 down.
Chain of Dihydroorotate dehydrogenase (quinone), mitochondrial (Plasmodium falciparum (isolate 3D7)) (Q08210 whole entry, looked up): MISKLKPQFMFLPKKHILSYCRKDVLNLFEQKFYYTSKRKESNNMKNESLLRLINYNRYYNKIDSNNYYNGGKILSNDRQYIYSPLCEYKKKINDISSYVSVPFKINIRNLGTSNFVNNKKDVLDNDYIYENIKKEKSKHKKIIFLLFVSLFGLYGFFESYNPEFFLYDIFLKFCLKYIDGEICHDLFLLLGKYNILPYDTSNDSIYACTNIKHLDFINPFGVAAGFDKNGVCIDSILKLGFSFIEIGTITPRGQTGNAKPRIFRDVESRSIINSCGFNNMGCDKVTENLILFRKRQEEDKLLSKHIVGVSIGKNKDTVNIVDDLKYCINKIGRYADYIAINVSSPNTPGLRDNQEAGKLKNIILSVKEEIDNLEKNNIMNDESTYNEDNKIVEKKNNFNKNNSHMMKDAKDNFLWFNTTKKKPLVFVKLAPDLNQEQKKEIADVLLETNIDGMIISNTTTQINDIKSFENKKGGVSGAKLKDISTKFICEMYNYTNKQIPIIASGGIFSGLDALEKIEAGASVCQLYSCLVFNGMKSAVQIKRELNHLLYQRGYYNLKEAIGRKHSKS

The nature of assay [5]: inhibition of PAO1 biofilm formation – strain PAO1, LB-PBS medium, absorbance 600 nm, primary screen (AID 1176). Conditions: P. aeruginosa PAO1 growth/biofilm, A600, 12 h; higher = more signal.
Assay [6] in a line: growth modulation of vineyard yeast isolate – strain RM11-1a, OD600, basal, 24 h, primary screen (AID 1177).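 Note: cultures grown under basal conditions with no added stressor.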 The following applies: S. cerevisiae RM11-1a growth, OD600, 24 h; higher = more signal, called active from +8 up or from −8 down.
A short description of assay [7]: growth of efflux-deficient E. coli DRC39 – strain DRC39, OD650, 24 h, E. coli filamentation inducers, primary screen (AID 1178).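 Note: growth measured as culture turbidity by optical density at 650 nm.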 Conditions: E. coli DRC39 acrAB, higher = more signal, called active from +8 up or from −8 down.
The nature of assay [8]: growth of efflux-deficient E. coli DRC39 – strain DRC39, OD650, 48 h, E. coli filamentation inducers, primary screen (AID 1179).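 Note: screen aims at cell division blockers that make cells filament.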 Conditions: E. coli DRC39 delta-acrAB growth, higher = more signal, called active from +8 up or from −8 down.
The nature of assay [9]: viability profiling in RPMI8226 myeloma cells – cell-based, resazurin fluorescence, basal, 24 h, PK04 Diversity Set, profiling panel (AID 1180).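 Note: RPMI8826 multiple myeloma cell line at 5000 cells per well.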 Conditions: higher = more signal.
In assay [10] the target is E3 ubiquitin-protein ligase XIAP (Homo sapiens) (UniProt P98170). The experiment in a line: small molecules binding XIAP protein – biophysical, small-molecule microarray, fluorescence 635 nm, primary screen (AID 1181).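 Note: score merges 667 nm emission and signal to noise over triplicate slides.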 Conditions: higher = more signal.
Chain of E3 ubiquitin-protein ligase XIAP (Homo sapiens) (P98170 whole entry, looked up, the tested form may be a part): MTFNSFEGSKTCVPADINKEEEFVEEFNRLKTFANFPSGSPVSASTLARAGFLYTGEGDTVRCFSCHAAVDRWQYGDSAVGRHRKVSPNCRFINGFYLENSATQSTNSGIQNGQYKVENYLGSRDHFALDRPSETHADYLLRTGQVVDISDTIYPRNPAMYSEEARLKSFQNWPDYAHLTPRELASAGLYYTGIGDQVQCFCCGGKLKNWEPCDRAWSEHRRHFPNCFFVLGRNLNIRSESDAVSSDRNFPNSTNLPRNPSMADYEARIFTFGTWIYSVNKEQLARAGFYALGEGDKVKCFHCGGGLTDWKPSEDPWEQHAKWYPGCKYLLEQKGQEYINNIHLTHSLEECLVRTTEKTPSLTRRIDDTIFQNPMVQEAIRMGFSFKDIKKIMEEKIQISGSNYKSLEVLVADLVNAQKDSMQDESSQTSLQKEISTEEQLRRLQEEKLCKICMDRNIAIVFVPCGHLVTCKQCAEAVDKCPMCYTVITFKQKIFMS
Assay [11] deals with XIP peptide (Xip251-270) binding. The experiment in a line: XIP fragment 251-270 binding compounds – biochemical, small-molecule microarray, fluorescence 635/667 nm, 0.1 µg/mL protein, primary screen (AID 1182). Conditions: fluorescent protein binding, 635 nm, higher = more signal, called active from +8 up or from −8 down.
Assay [12] relates to XIP peptide (Xip251-270). The assay is described as follows: compounds binding XIP fragment 251-270 – biochemical, small-molecule microarray, fluorescence 635/667 nm, 0.5 µg/mL protein, primary screen (AID 1183). The following applies: fluorescence 635 nm, higher = more signal.
A short description of assay [13]: blood-stage malaria parasite viability loss – strain 3D7, DAPI fluorescence, 100 nL, primary screen (AID 1184).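 Note: parasites grown inside human red blood cells in medium with human serum.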 Conditions: P. falciparum 3D7 growth, 3 d, higher = more signal.
The target of assay [14] is Homeobox protein Hox-A13 (Mus musculus) (UniProt Q62424). The experiment in a line: disruptors of Hoxa13 oligonucleotide interaction – biochemical, fluorescence polarization, labeled oligonucleotide, primary screen (AID 1185). The following applies: Hoxa13:DNA binding, 15 min, higher = more signal, called active from +8 up or from −8 down.
Chain of Homeobox protein Hox-A13 (Mus musculus) (Q62424 whole entry, looked up): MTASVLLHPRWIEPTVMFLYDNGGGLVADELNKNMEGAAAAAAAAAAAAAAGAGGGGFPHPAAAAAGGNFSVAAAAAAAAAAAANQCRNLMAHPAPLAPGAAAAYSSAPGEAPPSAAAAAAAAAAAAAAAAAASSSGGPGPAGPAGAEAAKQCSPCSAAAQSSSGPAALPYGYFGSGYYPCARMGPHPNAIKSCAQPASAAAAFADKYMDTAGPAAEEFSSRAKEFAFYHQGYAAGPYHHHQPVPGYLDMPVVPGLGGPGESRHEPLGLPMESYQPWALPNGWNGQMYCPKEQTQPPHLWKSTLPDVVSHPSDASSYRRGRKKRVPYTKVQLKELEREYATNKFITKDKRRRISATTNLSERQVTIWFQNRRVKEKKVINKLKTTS
Assay [15] in a line: blockers of DNA damage checkpoint Chk1 activation – imaging, HeLa, hydroxyurea, phospho-Chk1 antibody, percent positive cells, primary screen (AID 1186). Conditions: hydroxyurea-induced phospho-Chk1 immunofluorescence imaging, higher = more signal.
Assay [16] in a line: blockers of DNA damage checkpoint Chk1 activation – imaging, HeLa, hydroxyurea, phospho-Chk1 nuclear intensity, primary screen (AID 1187). The following applies: hydroxyurea-induced phospho-Chk1 immunofluorescence imaging, higher = more signal.

“And” between values parts separate entries of the source, which are not always exact repeats. Equal entries are not always repeated. The source made the active and inactive calls. Unless noted, the rule behind the calls is not given here.

For the compound `C=CCN(C(=O)C(c1cccs1)N(C(=O)/C=C\C(=O)O)C(C)(C)CO)C(C)(C)C` (stereo unspecified), the z-score is -0.432 and -0.115 in assay [1]; -1.64 (inactive) and -0.838 (inactive) in assay [2]; 0.626 (inactive) and 0.391 (inactive) in assay [3]; 0.454 (inactive) and -0.0837 (inactive) in assay [5]; -1.86 (inactive) and -1.72 (inactive) in [6]; 1.97 (inactive) and 0.291 (inactive) in [7]. In addition, the z-score was 2.07 (inactive) and 0.946 (inactive) in assay [8]; 0.356 and 0.366 in assay [9]; 0.37 and -0.0391 in assay [13]; 0.692 (inactive) and 0.558 (inactive) in assay [14]; -0.225 (inactive) and -0.215 (inactive) in [15]; 0.269 (inactive) and 0.799 (inactive) in [16]. In addition, the composite z-score was -0.98 (inactive) and -0.499 (inactive) in [4]; -0.0669 and 0.0153 in [10]; 0.075 (inactive) and -0.479 (inactive) in assay [11]; -0.796 and 0.851 in assay [12].
Consider `C=CCN(CCCC)C(=O)C(c1cccs1)N(C(=O)/C=C\C(=O)O)c1c(Cl)cccc1CO` (stereo unspecified), for which the z-score was 0.766 and 0.197 in assay [1]; 0.405 (inactive) and -0.407 (inactive) in [2]; -1.21 (inactive) and -0.193 (inactive) in [3]; 0.991 (inactive) and 0.922 (inactive) in assay [5]; 0.201 (inactive) and 0.0171 (inactive) in [6]; 0.591 (inactive) and 0.408 (inactive) in [7]. Further, the z-score in assay [8] was 0.339 (inactive) and 0.354 (inactive); in [9], -0.101 and -0.108; in assay [13] it was -0.486 and -0.375; in [14], 0.477 (inactive) and -0.33 (inactive); in assay [15], 0.0771 (inactive) and -0.132 (inactive); in assay [16] it was 0.677 (inactive) and -0.0581 (inactive). The composite z-score in assay [4] is 0.005 (inactive) and 0.0035 (inactive); in assay [10] it was -0.0857 and -0.0807; in [11], -1.2 (inactive) and -0.551 (inactive); in assay [12] it was -1.64 and 0.45.
As to `C=CCN(C(=O)C1N(CCOCCO)C(=O)C2C(C(=O)O)C3C=CC21O3)c1ccc(OC)cc1` (stereo unspecified), the z-score in assay [1] is 0.0057 and 0.18; in assay [2] it was -0.174 (inactive) and -0.731 (inactive); in assay [3] it was 0.267 (inactive) and -0.0413 (inactive); in [5], -0.276 (inactive) and -0.0963 (inactive); in [6], -0.478 (inactive) and -0.298 (inactive); in assay [7], 0.556 (inactive) and 1.24 (inactive). In addition, the z-score in assay [8] is 0.2 (inactive) and 0.638 (inactive); in [9], -0.0424 and 0.0858; in assay [13] it was 0.301 and -0.0133; in assay [14], -1.06 (inactive) and -0.636 (inactive); in [15], 0.0962 (inactive) and 0.399 (inactive); in [16] it was -0.087 (inactive) and 0.191 (inactive). Besides, the composite z-score in assay [4] was -0.511 (inactive) and -4.53 (inactive); in [10] it was 0.0637 and 0.0264; in assay [11], -0.675 (inactive) and -0.315 (inactive); in assay [12] it was 0.138 and 0.24.
Turning to `C=CC[C@@H](O)c1ccc(OCCO)cc1`, the z-score was -0.369 and -0.32 in assay [1]; -5.91 (inactive) and -1.94 (inactive) in [2]; -1.12 (inactive) and -0.281 (inactive) in assay [3]; 0.674 (inactive) and 0.945 (inactive) in [5]; -1.1 (inactive) and -1.56 (inactive) in assay [6]; 0.0207 (inactive) and 0.149 (inactive) in [7]. Also, the z-score in assay [8] is 0.433 (inactive) and 0.571 (inactive); in [9] it was 0.0629 and 0.237; in assay [13], 0.667 and 0.717; in assay [14], -0.948 (inactive) and -0.931 (inactive); in assay [15], -0.442 (inactive) and -0.507 (inactive); in assay [16], 0.186 (inactive) and -0.0561 (inactive). The composite z-score was -0.744 (inactive) and -1.16 (inactive) in assay [4]; -0.31 and -0.102 in [10]; -0.0335 (inactive) and 0.172 (inactive) in [11]; 0.184 and -0.25 in [12].
`C=CCN(Cc1ccccc1)C(=O)C1N(c2c(Cl)cccc2CO)C(=O)C2C(C(=O)O)C3C=CC21O3` (stereo unspecified): the z-score in assay [1] was 0.753 and -0.367; in [2], -2.14 (inactive) and -0.245 (inactive); in assay [3], 1.33 (inactive) and -0.324 (inactive); in assay [5], -0.236 (inactive) and -0.329 (inactive); in assay [6], -3.44 (inactive) and 0.92 (inactive); in [7] it was 2.24 (inactive) and -0.745 (inactive). In addition, the z-score is 2.55 (inactive) and -0.89 (inactive) in [8]; 0.565 and -0.662 in [9]; -0.0029 and -1.42 in assay [13]; 0.428 (inactive) and -1.12 (inactive) in [14]; -0.544 (inactive) and -0.696 (inactive) in assay [15]; -0.649 (inactive) and -0.167 (inactive) in assay [16]. Moreover, the composite z-score is -0.33 (inactive) and 0.994 (inactive) in assay [4]; 0.0379 and -0.051 in assay [10]; 0.297 (inactive) and -0.407 (inactive) in assay [11]; -2.24 and -0.403 in assay [12].
With `CC(C)OC(=O)C=C1C[C@@H](c2ccccc2)O[C@@H](c2ccccc2)O1`, the z-score in assay [1] was 0.0904 and -0.562; in [2], -1.21 (inactive) and -0.385 (inactive); in assay [3], 0.468 (inactive) and -3.15 (inactive); in assay [5] it was 0.533 (inactive) and 0.394 (inactive); in [6] it was 0.306 (inactive) and 0.904 (inactive); in assay [7] it was -0.65 (inactive) and -0.601 (inactive). Besides, the z-score in [8] was 0.945 (inactive) and 0.907 (inactive); in [9] it was 1.54 and -2.33; in assay [13] it was -0.129 and 0.276; in [14] it was -3.55 (inactive) and -3.56 (inactive); in assay [15], -0.502 (inactive) and -0.334 (inactive); in [16] it was -0.687 (inactive) and -0.132 (inactive). For the same compound, the composite z-score in [4] is -0.125 (inactive) and -1.68 (inactive); in assay [10], -0.13 and 0.013; in assay [11], -0.0817 (inactive) and 0.574 (inactive); in [12], 0.686 and 0.831.
